{"source": "PubChem BioAssay (NCI)", "note": "The panel holds about 79,000 compounds, 15% with a hit somewhere; the sample as a whole holds those more often. Values without a mark were called inactive. Calls of active or inactive are those of the source. Cut-off read from the data, not from the text of the source: active = growth inhibition above about 70%; inactive = the rest.", "data": [{"experiment": "NCI Yeast Anticancer Drug Screen. Data for the mec2-1 strain (AID 157)", "details": "S. cerevisiae mec2-1 strain, at 5.0 µM (retest, dose inferred, filed as 0.5), stronger effect = higher value", "summary_of_the_method": "(§1)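 Test agents were screened against the mec2-1 yeast strain, with defined DNA repair or cell cycle alteration. Growth was scored as inhibition against vehicle-only controls.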", "values": [{"smiles": "COc1cc(C(c2cc3c(cc2O)OCO3)N2CCN(C(c3cc(OC)c(OC)c(OC)c3)c3cc4c(cc3O)OCO4)CC2)cc(OC)c1OC", "note": "(centres undefined)", "growth inhibition": "-1%"}, {"smiles": "Cc1cc(N)c(C)c2c1[nH]c1ccc(Br)cc12", "growth inhibition": "-3%"}, {"smiles": "COc1ccc(C2c3cc4c(cc3OC(O)(CO)C2C(=O)O)OCO4)cc1", "note": "(centres undefined) (tested in a mixture with another compound)", "growth inhibition": "-11%"}, {"smiles": "CCCCCC(/C=N/Nc1nc(C)cc(=O)[nH]1)=C\\c1ccccc1", "growth inhibition": "-1%"}, {"smiles": "O=C1/C(=C/c2ccc([N+](=O)[O-])cc2)CNC/C1=C\\c1ccc([N+](=O)[O-])cc1", "growth inhibition": "87% (active)"}, {"smiles": "CC(c1ccc2cccc(F)c2c1)c1ccccc1C(=O)O", "note": "(centres undefined)", "growth inhibition": "6%"}, {"smiles": "CN(NC(=O)CC(=O)NN(C)C(=S)c1ccccc1)C(=S)c1ccccc1", "growth inhibition": "81% (active)"}, {"smiles": "O=c1nc(N2CCCC2)nc(N2CCCC2)s1", "growth inhibition": "4%"}, {"smiles": "CC(=O)SC1C(=O)N(C)C(SC(C)=O)C(=O)N1C", "note": "(centres undefined)", "growth inhibition": "-5%"}, {"smiles": "CCN(CC)CC(O)c1ccnc2c(O)cccc12", "note": "(centres undefined)", "growth inhibition": "4%"}, {"smiles": "CC1=NN(c2ccccc2)C(=O)C1N=Nc1cc(Cl)cc(S(=O)(=O)O)c1O", "note": "(centres undefined)", "growth inhibition": "66%"}, {"smiles": "O=C(O)CC(NC(=O)CP(=O)(O)O)C(=O)O.[NH-]C1CCCCC1[NH-].[Pt+2]", "note": "(centres undefined)", "growth inhibition": "2%"}, {"smiles": "COc1ccc(-c2nc3c(C(=O)NCCN(C)C)cccc3c3ccccc23)cc1", "growth inhibition": "17%"}, {"smiles": "C[C@]12CCC(=O)C=C1CC[C@@H]1[C@@H]2[C@@H](O)C[C@@]2(C)[C@H]1CC[C@]2(O)C(=O)COC(=O)CCC1CCCC1", "growth inhibition": "29%"}, {"smiles": "O=C1C=CC(=O)N1c1cccc([N+](=O)[O-])c1", "growth inhibition": "95% (active)"}, {"smiles": "CC(=O)O/C=C1\\c2ccccc2CCC1c1ccc2ccccc2c1", "note": "(centres undefined)", "growth inhibition": "-4%"}, {"smiles": "CCOc1ccccc1NC1=C(Cl)C(=O)c2ccccc2C1=O", "growth inhibition": "99% (active)"}, {"smiles": "CCc1cccc(C)c1N1C(=O)C(=O)C(c2nc3ccccc3o2)/C(=N\\NS(=O)(=O)c2ccc(C)cc2)C1=O", "note": "(centres undefined)", "growth inhibition": "15%"}, {"smiles": "O=C(CC(=O)c1ccccc1)CC(=O)c1cccc(Cl)c1", "growth inhibition": "5%"}, {"smiles": "CC(O)c1c2ccccc2cc2ccccc12", "note": "(centres undefined)", "growth inhibition": "-7%"}, {"smiles": "CCCCCCCCCCCCCCCCC#N", "growth inhibition": "-2%"}, {"smiles": "O=C1/C(=C/c2cccc(Br)c2)CCc2ccccc21", "growth inhibition": "8%"}, {"smiles": "CC1(C)c2ccccc2Cc2cc3ccccc3nc21", "growth inhibition": "-4%"}, {"smiles": "CN(C)Cc1ccc2[nH]c3c(c2c1)CCCC3", "growth inhibition": "11%"}, {"smiles": "C=C1C(=O)O[C@@H]2C[C@@]3(C)CCC[C@H](C)C3=C[C@H]12", "growth inhibition": "23%"}, {"smiles": "O=C1C=CC(=O)c2c1cc1ccccc1c2O", "growth inhibition": "15%"}, {"smiles": "Cc1c(CNc2ccc(Cl)c(Cl)c2Cl)cnc2nc(N)nc(N)c12", "growth inhibition": "27%"}, {"smiles": "O=C(O)C1(Cc2ccc3c(c2)CCC3)Cc2cc3c(cc2C1)CCC3", "growth inhibition": "-7%"}, {"smiles": "O=C(c1ccc(O)c(Br)c1)c1cc(Br)ccc1O", "growth inhibition": "77% (active)"}, {"smiles": "Oc1cc(F)cc2cccnc12", "growth inhibition": "46%"}, {"smiles": "C/C(=N\\OC(=O)c1ccccc1)[N+](=O)[O-]", "growth inhibition": "-6%"}, {"smiles": "O=C(c1ccccc1)C(Br)CCCC(Br)C(=O)c1ccccc1", "note": "(centres undefined)", "growth inhibition": "16%"}]}, {"experiment": "NCI Yeast Anticancer Drug Screen. Data for the mec2-1 strain (AID 157)", "details": "S. cerevisiae mec2-1 strain, at 50.0 µM (retest, dose inferred, filed as 5.0), stronger effect = higher value", "summary_of_the_method": "as §1", "values": [{"smiles": "COc1cc(C(c2cc3c(cc2O)OCO3)N2CCN(C(c3cc(OC)c(OC)c(OC)c3)c3cc4c(cc3O)OCO4)CC2)cc(OC)c1OC", "note": "(centres undefined)", "growth inhibition": "74% (active)"}, {"smiles": "Cc1cc(N)c(C)c2c1[nH]c1ccc(Br)cc12", "growth inhibition": "89% (active)"}, {"smiles": "COc1ccc(C2c3cc4c(cc3OC(O)(CO)C2C(=O)O)OCO4)cc1", "note": "(centres undefined) (tested in a mixture with another compound)", "growth inhibition": "75% (active)"}, {"smiles": "CCCCCC(/C=N/Nc1nc(C)cc(=O)[nH]1)=C\\c1ccccc1", "growth inhibition": "50%"}, {"smiles": "O=C1/C(=C/c2ccc([N+](=O)[O-])cc2)CNC/C1=C\\c1ccc([N+](=O)[O-])cc1", "growth inhibition": "99% (active)"}, {"smiles": "CC(c1ccc2cccc(F)c2c1)c1ccccc1C(=O)O", "note": "(centres undefined)", "growth inhibition": "98% (active)"}, {"smiles": "CN(NC(=O)CC(=O)NN(C)C(=S)c1ccccc1)C(=S)c1ccccc1", "growth inhibition": "87% (active)"}, {"smiles": "O=c1nc(N2CCCC2)nc(N2CCCC2)s1", "growth inhibition": "-14%"}, {"smiles": "CC(=O)SC1C(=O)N(C)C(SC(C)=O)C(=O)N1C", "note": "(centres undefined)", "growth inhibition": "11%"}, {"smiles": "CCN(CC)CC(O)c1ccnc2c(O)cccc12", "note": "(centres undefined)", "growth inhibition": "40%"}, {"smiles": "CC1=NN(c2ccccc2)C(=O)C1N=Nc1cc(Cl)cc(S(=O)(=O)O)c1O", "note": "(centres undefined)", "growth inhibition": "99% (active)"}, {"smiles": "O=C(O)CC(NC(=O)CP(=O)(O)O)C(=O)O.[NH-]C1CCCCC1[NH-].[Pt+2]", "note": "(centres undefined)", "growth inhibition": "3%"}, {"smiles": "COc1ccc(-c2nc3c(C(=O)NCCN(C)C)cccc3c3ccccc23)cc1", "growth inhibition": "9%"}, {"smiles": "C[C@]12CCC(=O)C=C1CC[C@@H]1[C@@H]2[C@@H](O)C[C@@]2(C)[C@H]1CC[C@]2(O)C(=O)COC(=O)CCC1CCCC1", "growth inhibition": "95% (active)"}, {"smiles": "O=C1C=CC(=O)N1c1cccc([N+](=O)[O-])c1", "growth inhibition": "100% (active)"}, {"smiles": "CC(=O)O/C=C1\\c2ccccc2CCC1c1ccc2ccccc2c1", "note": "(centres undefined)", "growth inhibition": "-13%"}, {"smiles": "CCOc1ccccc1NC1=C(Cl)C(=O)c2ccccc2C1=O", "growth inhibition": "98% (active)"}, {"smiles": "CCc1cccc(C)c1N1C(=O)C(=O)C(c2nc3ccccc3o2)/C(=N\\NS(=O)(=O)c2ccc(C)cc2)C1=O", "note": "(centres undefined)", "growth inhibition": "34%"}, {"smiles": "O=C(CC(=O)c1ccccc1)CC(=O)c1cccc(Cl)c1", "growth inhibition": "89% (active)"}, {"smiles": "CC(O)c1c2ccccc2cc2ccccc12", "note": "(centres undefined)", "growth inhibition": "58%"}, {"smiles": "CCCCCCCCCCCCCCCCC#N", "growth inhibition": "-4%"}, {"smiles": "O=C1/C(=C/c2cccc(Br)c2)CCc2ccccc21", "growth inhibition": "49%"}, {"smiles": "CC1(C)c2ccccc2Cc2cc3ccccc3nc21", "growth inhibition": "99% (active)"}, {"smiles": "CN(C)Cc1ccc2[nH]c3c(c2c1)CCCC3", "growth inhibition": "72% (active)"}, {"smiles": "C=C1C(=O)O[C@@H]2C[C@@]3(C)CCC[C@H](C)C3=C[C@H]12", "growth inhibition": "98% (active)"}, {"smiles": "O=C1C=CC(=O)c2c1cc1ccccc1c2O", "growth inhibition": "99% (active)"}, {"smiles": "Cc1c(CNc2ccc(Cl)c(Cl)c2Cl)cnc2nc(N)nc(N)c12", "growth inhibition": "53%"}, {"smiles": "O=C(O)C1(Cc2ccc3c(c2)CCC3)Cc2cc3c(cc2C1)CCC3", "growth inhibition": "-7%"}, {"smiles": "O=C(c1ccc(O)c(Br)c1)c1cc(Br)ccc1O", "growth inhibition": "98% (active)"}, {"smiles": "Oc1cc(F)cc2cccnc12", "growth inhibition": "91% (active)"}, {"smiles": "C/C(=N\\OC(=O)c1ccccc1)[N+](=O)[O-]", "growth inhibition": "100% (active)"}, {"smiles": "O=C(c1ccccc1)C(Br)CCCC(Br)C(=O)c1ccccc1", "note": "(centres undefined)", "growth inhibition": "51%"}]}]}
